Assay results from PubChem BioAssay AID720519 (National Center for Advancing Translational Sciences (NCATS), 2013).
Inconclusive results are not listed. Calls of active or inactive are those of the source. Calls come from the whole dose curve; as a rule, active = well fitted activation curve with a large enough effect; inconclusive = small, poorly fitted or top-dose-only effect; inactive = flat fitted curve, though single readings scatter.

assay: qHTS for Inhibitors of Cell Surface uPA Generation: Confirmatory Assay for Cherry-picked Compounds; settings: cell surface uPA activity generation, qHTS confirmation; series mostly up to 115 µM; inhibition: at the top concentration; for inhibition: 0% is about no effect
Procedure, shortened: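 RAW 264.7 cells at 4000/well, incubated overnight, then treated with compounds. After 24 h at 37 C, viability was read by ATPlite luminescence. An increase in signal indicates blocked uPA-dependent LF entry.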
Potency is the fitted concentration of half-maximal effect.

inhibition, inactive:
CCOC(=O)CN1C(=O)N[C@@H](c2ccco2)C(C(=O)OC)=C1C -2.99%, CC(=O)Nc1ccc(NC(=O)CCCCCN2C(=O)c3ccccc3C2=O)cc1 -1.19%, Cc1nc(NC(=O)CSc2nnc(C3CC3)n2C)sc1C(=O)N(C)C 0.743%, COc1ccc(NC(=O)CCNS(=O)(=O)c2ccccc2F)cc1S(=O)(=O)N1CCOCC1 -1.83%, C/C(=N\NC(=S)NC(C)C)c1ccc(Cl)s1 -2.05%, CC(C)NCC1CCc2cc(CO)c([N+](=O)[O-])cc2N1 (centres undefined) 4.66%, COc1ccc(-n2nc(C(=O)Nc3cc(OC)c(OC)c(OC)c3)c3ccccc3c2=O)c(OC)c1 -2.46%, CCc1ccc(NC(=O)Cn2cnc([N+](=O)[O-])c2)cc1 -1.53%, COc1cccc(C(=O)NCC(c2ccco2)N2CCc3ccccc3C2)c1 (centres undefined) 0.309%, O=C(NCc1ccccn1)C1CCN(C(=O)c2cc3sccc3n2Cc2ccc(F)cc2)CC1 -2.71%, Cc1cccn2c(CNCC(C)Oc3cccnc3)c(C(=O)N3CCOCC3)nc12 (centres undefined) -1.92%, Cc1ccc(NC(=O)c2ccc(=O)[nH]n2)cc1S(=O)(=O)Nc1ccccc1Cl 1.5%, COc1ccc(C(=O)NCCCN2CCOCC2)cc1 -1.56%, Oc1c(N=NC(=S)Nc2ccccc2F)c2ccccc2n1Cc1ccccc1Cl -0.999%, COc1ccc(NS(=O)(=O)c2cc3c(cc2C)NC(=O)CO3)c(OC)c1 -1.01%, CCOc1ccc(NS(=O)(=O)c2ccc(C(=O)N3CCC3)cc2)cc1 -1.37%, CCOc1cc(C(=O)OCC(=O)c2cc(C)n(CC3CCCO3)c2C)ccc1OCC(=O)N1CCOCC1 (centres undefined) -2.56%, COc1ccc(C[C@@H]2OC3(C=CC(=O)C=C3)O[C@H]2Cc2ccc(OC)cc2)cc1 -3.22%

Potency, active:
CCN(CC)CC(=O)Nc1sc2c(c1C(=O)c1ccccc1OC)CCC2 10.4 µM
